D1 potentiator: Potentiators of Human D1 Dopamine Receptor: qHTS | D(1A) dopamine receptor (Homo sapiens), P21728 | HEK293 TREx D1 cells, calcium flux, dopamine EC20 potentiation | potentiation, % at 10 µM | actives 0.036% (n = 360,000); in the data active = potentiation above about 30%
D3 antag: qHTS of D3 Dopamine Receptor Antagonist: qHTS; D3R cells, DiscoveRx beta-arrestin luminescence, antagonist mode; stronger effect = lower value; max response, negative = inhibition, %; actives 2.5% (n = 360,000); in the data active = max response below about -50%
Target sequence (P35462 whole entry, looked up): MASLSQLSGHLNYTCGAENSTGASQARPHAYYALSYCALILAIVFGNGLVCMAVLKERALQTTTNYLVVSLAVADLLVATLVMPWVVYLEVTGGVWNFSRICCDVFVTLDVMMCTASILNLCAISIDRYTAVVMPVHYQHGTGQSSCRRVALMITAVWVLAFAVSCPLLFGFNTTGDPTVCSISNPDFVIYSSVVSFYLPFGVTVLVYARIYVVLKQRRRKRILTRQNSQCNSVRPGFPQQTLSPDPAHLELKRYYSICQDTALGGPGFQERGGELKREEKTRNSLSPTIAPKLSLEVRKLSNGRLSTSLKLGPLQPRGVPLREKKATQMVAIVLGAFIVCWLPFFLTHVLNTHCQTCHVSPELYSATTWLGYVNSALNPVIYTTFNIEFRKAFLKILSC
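Cells plated overnight at 1500 cells/well, then exposed to library compounds with dopamine controls for 90 minutes at 37 degrees C. DiscoveRx reagent added for 30–60 minutes at room temperature; luminescence read, quantitative HTS format.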
D1 antagonist: Antagonist of Human D 1 Dopamine Receptor: qHTS; AID 504652, 2011; actives 3.2% (n = 360,000); HEK293 TREx D1 cells, calcium flux, dopamine EC80; stronger effect = lower value; activity change, negative = inhibition, % at 10 µM; D(1A) dopamine receptor (Homo sapiens), P21728; in the data active = activity change below about -30%
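Cells carrying a force-coupled, tetracycline-inducible human D1 receptor report calcium flux. Each well gets a 10 s baseline, compound with 180 s monitoring, then an EC80 dopamine stimulus with a second 180 s kinetic read.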
D3 ag: qHTS of D3 Dopamine Receptor Agonist: qHTS; D(3) dopamine receptor (Homo sapiens), P35462; D3R DiscoveRx beta-arrestin cells, luminescence, 90 min; max activation, %; actives 0.58% (n = 410,000); in the data active = max activation above about 30%
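Cells at 1500/well, incubated overnight, then treated with pinned compounds (dopamine as control) for 90 min at 37 degrees C. DiscoveRx reagent added for 30 - 60 minutes at room temperature; luminescence read.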
D1 agonist: Allosteric Agonists of the Human D1 Dopamine Receptor: qHTS | HEK293 T-REx D1 cells, calcium flux, agonist mode | AID 504660, 2011 | actives 1% (n = 360,000) | activation, % at 2 µM; in the data active = activation above about 30%
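Tetracycline-induced HEK293 TREx D1 cells, force-coupled to calcium signalling, were dye-loaded with a no-wash calcium kit. Compound was pin-added after a 10 s baseline. Fluorescence was read kinetically at 1 cycle/s for 180 s, with calcium rises flagged as agonism.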
Each line names hits and unclear results; the compound was inactive in the other large screens. This is a sample that favours compounds with a hit; in the whole collection about 6% have one here.

Cc1c(C(=O)NN2CCCCC2)nn(-c2ccc(Cl)cc2Cl)c1-c1ccc(Cl)cc1	none (no result: D1 potentiator, D3 antag, D1 antagonist, D1 agonist)
COC(=O)c1ccccc1NC(=O)c1c(C)oc2ncn(C)c(=O)c12	none (no result: D3 antag)
NC(=O)C1CCN(C(=O)CSc2nc3ccccc3[nH]2)CC1	none
COc1ccc(CCN(C(=O)c2ccc(F)cc2)C2=CC3CCC(C2)N3C)cc1OC (stereo unspecified)	D3 antag -56
O=c1c2ccccc2nc(/C=C/c2ccccc2)n1CCCO	none
CC1(c2ccccc2)CC(C)(C)N(C(=O)c2cccc(Cl)c2)c2ccccc21 (stereo unspecified)	none (no result: D3 antag)
O=C1c2ccccc2C(=O)N1CCCCSc1nc2ccccc2o1	none
CN(C)CC(C)(C)CNS(=O)(=O)CC12CCC(CC1=O)C2(C)C (stereo unspecified)	D1 antagonist -75
CCN(CC)C(=O)[C@H]1CC(CC(=O)NCCc2ccccn2)C(=O)N2CCc3c([nH]c4ccccc34)[C@]12C (stereo partly specified)	D3 antag -55 (no result: D1 potentiator, D1 antagonist, D1 agonist)
Cc1cc(C(=O)O)ccc1-c1ccc(/C=C2\SC(=O)N(CC(=O)Nc3ccc4c(c3)OCO4)C2=O)o1	D1 agonist 43 (no result: D3 antag, D3 ag)
Cc1cc(C)cc(OCC(O)CN2CCC(CN3C(=O)c4cccc5cccc(c45)C3=O)CC2)c1 (stereo unspecified)	D3 antag -68
O=C(COc1cccc2ccccc12)NNC(=O)CSCCO	D3 antag -50.5
COc1cc(/C=N/Nc2nc3ccccc3s2)cc([N+](=O)[O-])c1O	none
Cc1ccc(C(c2nnnn2Cc2cccs2)N2CCN(Cc3ccc4c(c3)OCO4)CC2)cc1 (stereo unspecified)	D3 antag -53.1
CN(c1ccccc1)S(=O)(=O)c1ccc(C(=O)NCC(c2ccco2)N2CCCCC2)cc1 (stereo unspecified)	D3 antag inconclusive
COC(=O)C1CCN(C(=O)COc2ccc(S(=O)(=O)N3CCOCC3)cc2Cl)CC1	D3 ag 63 (no result: D1 potentiator, D1 antagonist, D1 agonist)
O=C(CN1C(=O)COc2ccc(Cl)cc21)Nc1ccc(F)cc1	D1 antagonist -34 (no result: D3 antag)
Cc1nn(C)c2c1c(-c1ccccc1)cc(=O)n2Cc1ccc(Cl)cc1	none (no result: D3 antag)
Clc1ccc(N=c2ssnc2Cl)cc1	none
Cc1ccc2nc(-c3ccc(F)cc3)nc(SCC(=O)NCC3CCCO3)c2c1 (stereo unspecified)	none
C/C(=N\NC(N)=O)c1cc(Cl)cc(Cl)c1O	D3 antag -82
CCOC(=O)C1CCCN(C(=O)c2cc(-c3ccc(C)cc3)nc3ccccc23)C1 (stereo unspecified)	none
CCN(CC)CCNC(=O)CCCCn1c(=S)[nH]c2c([nH]c3ccc(OC)cc32)c1=O	D3 antag -56
CCn1c(=O)n(CC)c2cc(S(=O)(=O)N3CCCCC3)c(C)cc21	D3 ag 31
Cc1cc2nn(-c3ccc(F)cc3)nc2cc1NC(=O)c1cccc2c(Cl)cccc12	none (no result: D3 antag)
CCOC(=O)c1ccccc1NC(=O)CSc1nc(=O)[nH]c2c1CCCC2	none (no result: D3 antag, D1 antagonist)
C=CCNC1=C(Cl)C(=O)c2ccccc2C1=O	none
C[C@@H]1CN([C@@H](C)CO)C(=O)CCCn2cc(nn2)CO[C@H]1CN(C)S(=O)(=O)c1cccc(C#N)c1	none (no result: D1 potentiator, D1 antagonist, D1 agonist)
N#C/C(=C\c1ccc(-c2ccc(Br)cc2)o1)C(=O)NCCc1c[nH]c2ccccc12	D1 antagonist -34
CC(C)CNC(=S)NNC(=O)c1csc2c1CCCC2	D3 antag -57
CN(C)c1ccc(/C=C(/C#N)C(=O)NCc2ccccc2)o1	D3 antag -88, D1 agonist 102
C/C=C(\C)C(=O)NCCN1C2=NC[C@H](Cc3ccccc3)N2C[C@@H]1Cc1ccc(OC)cc1	D3 antag -52.5 (no result: D1 potentiator, D1 antagonist, D1 agonist)
CCCCC(=O)Nc1ccc(NC(=O)c2ccc([N+](=O)[O-])cc2)cc1OC	none
Cc1c(C(=O)Nc2cccc(C(F)(F)F)c2)oc2ccc(S(=O)(=O)N3CCC4(CC3)OCCO4)cc12	none (no result: D3 antag)
Fc1ccc(C(CCNCc2ccccn2)c2ccc(Cl)cc2)cc1 (stereo unspecified)	D3 antag inconclusive, D1 agonist 67
COc1cccc(C(=O)NCc2cn3cccc(C)c3n2)c1	none (no result: D3 antag)
NC1(C(=O)O)CSSC1	none (no result: D1 potentiator, D1 antagonist, D1 agonist)

From PubChem BioAssay
